In publication PMC4336329 (PLoS ONE, 2015):
Among all 310,000 compounds or so, about 14,000 (4.5%) showed an effect of 50% or more. The effect is printed as a negative number. The list comes from a sample in which strong results are over-represented; it also holds similar structures and randomly drawn compounds.

Target: human ether-à-go-go-related gene (hERG) potassium channel (human, UniProt Q12809)
Experiment: primary screen, population patch clamp on CHO cells stably expressing hERG; higher = less effect of the substance
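Also: peak tail current of the secondary pulse compared with the same well before compound.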

Sequence of human ether-à-go-go-related gene (hERG) potassium channel (Q12809 whole entry, looked up): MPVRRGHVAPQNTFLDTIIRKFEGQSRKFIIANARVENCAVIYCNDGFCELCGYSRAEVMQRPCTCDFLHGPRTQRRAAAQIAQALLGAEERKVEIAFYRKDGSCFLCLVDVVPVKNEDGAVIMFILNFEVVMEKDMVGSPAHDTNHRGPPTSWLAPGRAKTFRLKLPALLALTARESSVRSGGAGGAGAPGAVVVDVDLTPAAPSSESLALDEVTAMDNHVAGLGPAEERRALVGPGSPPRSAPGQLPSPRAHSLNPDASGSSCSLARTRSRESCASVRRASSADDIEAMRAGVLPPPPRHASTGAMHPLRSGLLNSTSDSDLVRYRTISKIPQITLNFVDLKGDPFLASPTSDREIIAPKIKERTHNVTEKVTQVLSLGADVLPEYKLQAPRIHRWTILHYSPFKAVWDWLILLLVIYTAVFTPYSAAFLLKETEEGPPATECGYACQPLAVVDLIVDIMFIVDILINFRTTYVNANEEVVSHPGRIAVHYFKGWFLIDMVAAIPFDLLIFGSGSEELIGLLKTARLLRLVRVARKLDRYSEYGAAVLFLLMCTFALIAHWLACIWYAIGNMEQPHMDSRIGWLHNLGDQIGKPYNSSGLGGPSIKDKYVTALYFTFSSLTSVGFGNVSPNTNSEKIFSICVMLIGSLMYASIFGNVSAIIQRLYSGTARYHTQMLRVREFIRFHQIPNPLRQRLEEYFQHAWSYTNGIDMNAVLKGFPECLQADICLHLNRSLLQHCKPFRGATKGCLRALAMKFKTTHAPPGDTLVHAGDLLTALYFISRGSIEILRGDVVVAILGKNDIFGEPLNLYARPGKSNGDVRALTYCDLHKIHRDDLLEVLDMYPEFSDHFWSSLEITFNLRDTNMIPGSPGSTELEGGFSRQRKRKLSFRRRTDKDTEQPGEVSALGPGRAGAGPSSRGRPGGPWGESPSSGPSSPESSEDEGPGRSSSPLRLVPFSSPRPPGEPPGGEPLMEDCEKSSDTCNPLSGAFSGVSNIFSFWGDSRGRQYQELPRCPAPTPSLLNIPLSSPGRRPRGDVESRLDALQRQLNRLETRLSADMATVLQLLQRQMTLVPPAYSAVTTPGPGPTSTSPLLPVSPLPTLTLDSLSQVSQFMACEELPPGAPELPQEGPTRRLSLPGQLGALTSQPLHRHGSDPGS

SMILES | hERG current change (%, negative = inhibition) at 10uM
CC1(c2ccccc2)CC(C)(C)N2C(=O)/C(=C3\SC(=S)NC3=O)c3cccc1c32 (stereo not drawn) | -0.561%
CNC(=S)NC1CC2CCCC(C1)N2Cc1ccccc1OC (stereo not drawn) | -10.1%
Cc1ccc(OCCCCCCN2CCNCC2)c(Br)c1.O=C(O)C(=O)O | -30.3%
CC(C)(C)OC(=O)N[C@@H](CCCCNC(=O)OCc1ccccc1)c1nnc([C@H](CCCCNC(=O)OCc2ccccc2)NC(=O)OC(C)(C)C)o1 | -22.6%
c1ccc(-c2noc(-c3ccc4ccccc4c3)n2)cc1 | 11.9%
COc1ccc2oc(C(=O)OCC(=O)N3CC(C)CC(C)C3)c(C)c2c1 (stereo not drawn) | -56.1%
Cc1ccc(NC(=O)CSc2nnc(C3CC3)n2CC2CCCO2)cc1C (stereo not drawn) | -24%
CCOC(=O)c1c(-c2ccc(OC)cc2)oc2cc(Br)c(O)cc12 | 10.4%
CC(=O)NNC(=O)CN1C(=O)CN=C(c2ccccc2)c2cc(Br)ccc21 | 13.1%
CCOc1ccc(N(C(C)C(=O)NCc2ccco2)S(C)(=O)=O)cc1 (stereo not drawn) | -2.31%
COc1cc(CN2CCN(S(=O)(=O)c3ccccc3)CC2)cc(OC)c1OC.O=C(O)C(=O)O | -5.31%
O=C(c1ccc(F)cc1)N1CCCCC(Sc2nnc3ccccn23)C1=O (stereo not drawn) | -59.9%
Cc1cc(Cl)ccc1NC(=S)N1CCN(C(=O)c2ccco2)CC1 | -8.95%
O=C(CCN1CCCCC1)Nc1ccc(Br)cc1 | -37.9%
O=C1COc2ccc(C(=O)CSc3ccccc3C(=O)O)cc2N1 | 12.1%
CN1CCN(c2ccncc2S(=O)(=O)N2CCCCC2)CC1 | 14.7%
COc1cccc(Nc2ncc(C(=O)O)c3ccccc23)c1 | -1.48%
Cc1ccc(C(=O)Nc2ccc(Cl)cn2)cc1S(=O)(=O)N1CCOCC1 | -51.4%
CN(CC1CCN(CCc2cccc(C(F)(F)F)c2)CC1)C(=O)c1ccc(F)cc1F | -69.9%
Nn1c(SCC(=O)Nc2ccc(F)cc2)nnc1-c1ccccn1 | -53.6%
O=C(c1cc2cc([N+](=O)[O-])ccc2oc1=O)N1CCOCC1 | -0.062%

SMILES | hERG current change (%, negative = inhibition) at 10uM
COc1cccc(-n2cc3c(=O)n(C)c(=O)n(C)c3c2)c1 | -3.89%
CCOC(=O)c1ccc(NC(=O)NCCc2cnc[nH]2)cc1 | 4.44%
CCN1CCN(c2ccc(S(=O)(=O)N3CCOCC3)cc2NC(=O)c2ccc(C)c(C)c2)CC1 | -40%
O=C(CCN1CCN(c2ccc(F)cc2)CC1)Nc1ccc(F)cc1 | -56.8%
c1ccc2nc3c(nc2c1)OCC1CCCCN31 (stereo not drawn) | -14.2%
Cc1onc(-c2c(F)cccc2Cl)c1C(=O)O/N=C(\N)c1ccc([N+](=O)[O-])o1 | -16.8%
CC(=O)NC1=NN(C(C)=O)C(C)(c2ccco2)S1 (stereo not drawn) | 14.6%
O=C1CC2(CCN(C(=O)c3ccc([N+](=O)[O-])cc3)CC2)Oc2ccccc21 | -87.9%
Cc1ccccc1C(=O)N1CCN(c2ccc([N+](=O)[O-])c(NCc3cccnc3)c2)CC1 | -27%
CCOc1ccc(-c2nnc3n2N=C(c2ccc(OC)cc2)CS3)cc1 | 0.919%
O=C(CN(Cc1ccccc1)S(=O)(=O)c1ccc(Br)cc1)NCc1ccco1 | -51.6%
CCN(CC)S(=O)(=O)c1ccc(NC(=O)c2cc(-c3ccccc3)nc3ccccc23)cc1 | 1.64%
COc1cc(NC(=O)CSc2nc(=O)n(CCN3CCOCC3)c3c2CCC3)cc(OC)c1 | -41.9%
Cc1ccc(C(=O)c2c3ccc(C(F)(F)F)cc3[n+]([O-])n2CCC(N)=O)cc1 | -66.2%
COc1ccccc1-n1c(O)c(C=NCCN2CCNCC2)c(=O)[nH]c1=O | 14.4%
Cc1cc(OCc2nc3ccccc3s2)ccc1N | -1.17%
Cc1ccc(S(=O)(=O)Nc2cc(C(=O)O)ccc2N2CCCCC2)cc1 | 9.4%
Cn1c2ccccc2c2c(C(=O)O)cn(C3CCCC3)c(=O)c21 | 7.78%
O=C(O)C1(c2ccccc2)CCN(S(=O)(=O)c2cccs2)CC1 | 5.95%
Cl.OCCCN1CCN(CCCOc2ccccc2-c2ccccc2)CC1 | -69.6%
CC(C(O)c1ccc(O)cc1)N1CCC(Cc2ccccc2)CC1.O.O=C(O)C(O)C(O)C(=O)O (stereo not drawn) | -65.4%

SMILES | hERG current change (%, negative = inhibition) at 10uM
CCS(=O)(=O)Nc1ccc(C2=NN(S(=O)(=O)CC)C(c3cccs3)C2)cc1 (stereo not drawn) | -9.32%
CCCNC(=O)N1[C@H]2CC[C@@H]1C(C(=O)OC)=C(c1ccc(F)cc1OCc1ccccc1)C2 | -23.3%
CCNC(=S)Nc1ccc(Cc2ccncc2)cc1 | -4.01%
Cc1ccc(S(=O)(=O)Nc2cccc(C(=O)NCCN3CCOCC3)c2)cc1F | -1.9%
COc1ccc(C(=O)Nc2c3c(nn2C(C)(C)C)CS(=O)(=O)C3)cc1OC | 13.1%
CCN(CC)S(=O)(=O)c1ccc(Cl)c(C(=O)Nc2cc(C)nn2-c2ccccc2)c1 | -26.3%
CCCOc1ccc(Cn2ccnc2)cc1[N+](=O)[O-] | -52.3%
CCCCCn1c2c(c(=N)c3ccccc31)CCC2.I | -71.2%
COCc1nnc(NC(=O)c2cccc(NC(=O)c3ccccc3)c2)s1 | -8.59%
CCCCCC(C)NC(=O)c1cc(S(=O)(=O)N2CCCCC2)ccc1N1CCOCC1 (stereo not drawn) | -70.9%
O=C(Nc1ccc(C(=O)O)cc1)/C(=C\c1ccco1)NC(=O)c1ccccc1 | 21.2%
COc1ccc(/C=N/NC(=O)c2ccncc2)cc1CN1CCCc2ccccc21 | -26.1%
CCCCCn1c(CN2CCN(CCO)CC2)nc2c1c(=O)n(C)c(=O)n2C | -17.9%
CN1CCN(c2nc(-c3cccc([N+](=O)[O-])c3)nc3ccccc23)CC1 | -48.4%
Cc1ccc(-c2noc(CSc3nnc(-c4ccncc4)n3-c3ccc(F)cc3)n2)cc1 | -10.3%
Cc1ccccc1NC(=O)Cn1nc(C(F)(F)F)cc1C1CC1 | 8.48%
CCn1c(=N)c(S(=O)(=O)c2ccc(F)cc2)cc2c(=O)n3ccccc3nc21 | -10.5%
O=C(CNC(=O)Cc1ccccc1)N=Nc1c(O)[nH]c2ccc(Br)cc12 | 24.7%
CCOc1ccc(CNc2ncc(-c3ccccc3)n2C)cc1 | -38.9%
[O-][N+]1=C(c2cccs2)CN(O)C1 | 8.57%
COc1ccc(S(=O)(=O)N(C)CC(=O)N2CCN(c3ccc(F)cc3)CC2)cc1OC | -44%
